# Experimental data published in PubChem BioAssay (NCATS).
# Several values for one entry are separate records, joined by “and”; a condition that tells them apart may be missing. Equal entries are not always repeated. Results filed as inconclusive are left out. Some compounds were tested as several samples or in several runs, with calls that do not always agree. Activity calls are given as the source filed them. Calls follow the shape of the dose curve; as a rule, active = well fitted cell-killing curve with a large enough effect; inconclusive = small, poorly fitted or top-dose-only effect, or effect the other way; inactive = no such curve, though single readings can be large or run the other way.
# Assay: Viability qHTS for spleen associated tyrosine kinase inhibitor (SYKi) naive MV4-11 cells (AID 1963823); also: nearly all actives have a fitted effect of over 40% in size
# Conditions: MV4-11 AML viability, CellTiter-Glo luminescence, 72 h; series mostly up to 45 µM; viability (% of control): at the top concentration
# Procedure, shortened: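 Seeding of 500 SYKi-naive MV4-11 cells per well onto pre-dispensed compounds preceded a 72 hr incubation at 37 C. Luminescent CellTiter-Glo signal, read after 10 min at room temperature, reflected viable cells.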
# Potency is read from the fitted curve at half-maximal effect.
Compound,Potency,viability (% of control)
Cc1noc(C)c1-c1ccc(-c2cc(C(N)=O)c(NC(N)=O)s2)c(O[C@H]2CCNC2)c1,2310 nM (active),
O=C(O)C1=CO[C@@H](O[C@@H]2O[C@H](CO)[C@@H](O)[C@H](O)[C@H]2O)[C@@H]2C(CO)=CC[C@H]12,10.1 µM (active) and inactive,
CC(=O)Nc1ccc(OCCOCCOc2ccc(NC(C)=O)cc2)cc1,,40.1% (inactive)
CN1CCN(C2CCC(n3cc(-c4ccc(Oc5ccccc5)cc4)c4c(N)ncnc43)CC2)CC1 (stereo not given),23.1 nM (active),
COc1ccc(Cl)cc1C(=O)NCCc1ccc(S(=O)(=O)NC(=O)NC2CCCCC2)cc1,,97.9% (inactive)
COc1cc(C(=O)O)ccc1NC(=O)[C@@H]1N[C@@H](CC(C)(C)C)[C@](C#N)(c2ccc(Cl)cc2F)[C@H]1c1cccc(Cl)c1F,6610 nM (active),
COc1ccc2cc(OCC3(C(=O)O)CN(C(=O)c4ccc(F)cc4)C3)ccc2c1,,59.4% (inactive)
CCC(=C/[C@H](C)C/C=C/C(C)=C/[C@@H](C)C(=O)[C@@H](C)[C@H](O)[C@@H](C)C/C(C)=C/C(=O)O)/C=C/[C@@H]1OC(=O)C=C[C@@H]1C,1.9 nM (active),
COc1cccc2c1C(=O)c1c(O)c3c(c(O)c1C2=O)C[C@@](O)(/C(CO)=N/NC(=O)CCCCCN1C(=O)C=CC1=O)C[C@@H]3O[C@H]1C[C@H](N)[C@H](O)[C@H](C)O1,132 nM (active),
CN(C)/N=N/c1nc[nH]c1C(N)=O,,85% (inactive)
C[C@@H]1O[C@@H](OC[C@H]2O[C@@H](Oc3c(-c4ccc(O)c(O)c4)oc4cc(O)cc(O)c4c3=O)[C@H](O)[C@@H](O)[C@@H]2O)[C@H](O)[C@H](O)[C@H]1O,,71.2% (inactive)
C[C@]12CCC3[C@@H](CC[C@H]4NC(=O)C=C[C@]34C)[C@@H]1CC[C@@H]2C(=O)Nc1cc(C(F)(F)F)ccc1C(F)(F)F (stereo not given in full),10500 nM (active),
C#CC(C)(CC)OC(=O)c1ccccc1C(=O)O (stereo not given),,72.7% (inactive)
C=C1C(=O)O[C@H]2C[C@H](C)C(/C=C/C(C)=O)=CC[C@H]12,1180 nM (active),
CNC[C@H](O)c1cccc(O)c1,531 nM (active),
CC(C)NCC(O)c1cc(O)cc(O)c1 (stereo not given),,71.6% (inactive)
COc1cc(N2CCN(C)CC2)ccc1Nc1ncc2c(n1)N(C)c1ccccc1C(=O)N2C,934 nM (active),
O=C1CC2(CCCC2)CC(=O)N1CCNCC1COc2ccccc2O1 (stereo not given),,69.3% (inactive)
COc1ccc(/C=C\c2cc(OC)c(OC)c(OC)c2)cc1O,5.3 nM (active),
CCS(=O)(=O)Nc1ccc(Oc2ccc(F)cc2F)c(-c2cn(C)c(=O)c3[nH]ccc23)c1,3.7 nM (active),

Compound,Potency,viability (% of control)
CC(COc1ccccc1)NN (stereo not given),,81.3% (inactive)
Nc1ncnc(Nc2ccc(OCc3ccccc3)c(Cl)c2)c1/C=N/OCCN1CCOCC1,8330 nM (active),
CO[C@@]12[C@H](COC(N)=O)C3=C(C(=O)C(C)=C(N)C3=O)N1C[C@@H]1N[C@@H]12,119 nM (active) and 118 nM (active),
O=C1NC(=O)[C@@H](c2c[nH]c3ccccc23)[C@H]1c1cn2c3c(cccc13)CCC2,833 nM (active),
COCc1c(-c2ccc(NC(=O)Nc3cc(C(F)(F)F)ccc3F)c(F)c2)c2c(N)ncnn2c1CN1CCOCC1,10.5 nM (active),
O=C(O)Cc1ccccc1Oc1ccc(Cl)cc1Cl,,60.1% (inactive)
COc1cc(C(=O)N2CCCCCCC2)cc(OC)c1OC,,56.8% (inactive)
CCN1C(=O)CNc2ncc(-c3ccc(-c4ncn[nH]4)nc3C)nc21,417 nM (active),
N=C(N)c1ccc2nc(-c3cc(CC(=O)N[C@@H](CC(=O)O)C(=O)O)cc(-c4cc(S(N)(=O)=O)ccc4O)c3O)[nH]c2c1,,81.8% (inactive)
COc1cccc2c1C(=O)c1c(O)c3c(c(O)c1C2=O)C[C@@](O)(C(=O)CO)C[C@@H]3O[C@H]1C[C@H](N)[C@H](O)[C@H](C)O1,133 nM (active),
CCN(CC)CCOC(=O)C1(c2ccccc2)CCCC1,,59.6% (inactive)
CC[C@]1(O)CC2CN(CCc3c([nH]c4ccccc34)[C@@](C(=O)OC)(c3cc4c(cc3OC)N(C)[C@H]3[C@@](O)(C(=O)OC)[C@H](OC(C)=O)[C@]5(CC)C=CCN6CC[C@]43[C@@H]65)C2)C1 (stereo not given in full),33.2 nM (active),
CC(C)N(CCC(=O)c1ccc2ccccc2c1)Cc1ccccc1,2350 nM (active),
CCC(Cc1c(I)cc(I)c(N)c1I)C(=O)O (stereo not given),,76.2% (inactive)
COc1cc(C=C2CCC/C(=C\c3ccc(O)c(OC)c3)C2=O)ccc1O,3760 nM (active),
Nc1ncnc2c1ncn2[C@@H]1O[C@H](CO)C[C@H]1O,,81.2% (inactive)
N[C@@H]1CN(c2c(F)cc3c(=O)c(C(=O)O)cn([C@@H]4C[C@@H]4F)c3c2Cl)CC12CC2,,60.4% (inactive)
COc1ccc(S(=O)(=O)N(C(C)=O)c2ccccc2/C=C/c2cc[n+]([O-])cc2)cc1,934 nM (active),
COc1ccc(Cc2cnc(N)nc2N)cc1OC,,113% (inactive)
COc1ccc(S(=O)(=O)Nc2cc(-c3csc(C#N)c3)ccc2C)cc1,83.3 nM (active),
